Measurements as given in PubChem BioAssay (NCI).
This is part of a sample that, as a whole, favours compounds with a hit. Of some 83,000 tested, about 20% had one in any assay.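 Assay: single dose, 48 h. Readout: percent growth (0 = no net growth; negative = cell death). Active: <10.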 A number with no mark means an inactive call. Activity calls are given as the source filed them.

Legend:
Test in all cases: NCI-60 one-dose screen, 48 h (100 = growth as untreated, 0 = no growth, -100 = all killed)
Conditions in all cases: 10 µM unless noted
[1] = tested on: NCI-H23 lung
[2] = tested on: NCI-H226 lung
[3] = tested on: NCI-H322M lung
[4] = tested on: HOP-62 NSCLC
[5] = tested on: NCI-H460 lung
[6] = tested on: HOP-92 NSCLC
[7] = tested on: NCI-H522 lung
[8] = tested on: A549/ATCC NSCLC
[9] = tested on: 786-0 renal
[10] = tested on: COLO 205 colon

| Compound | growth [1] | growth [2] | growth [3] | growth [4] | growth [5] | growth [6] | growth [7] | growth [8] | growth [9] | growth [10] |
| --- | --- | --- | --- | --- | --- | --- | --- | --- | --- | --- |
| CS(=O)(=O)c1ccc2c(c1)c1c(n2C(=O)c2ccc(Cl)cc2)CCCC1 | 45% | 60.9% | 43.8% | 43.1% | 12.3% | 35% | -44.2% (active) | 50.6% | 43.6% | -1.12% (active) |
| COc1ccc(Cn2cc3c(c2-c2ccccc2)CCCc2cnoc2-3)cc1 | 77.6% | 79% | 76% | 63.8% | 26.9% | 72% | 34.9% | 56.6% | 73.3% | 40.9% |
| Oc1ccc(CSc2nnc(-c3ccncc3)o2)c2cccnc12 | 17.7% | 22.7% | 39.4% | 12.3% | 4.37% (active) | -20.8% (active) | 11.6% | 15.4% | 31.3% | 68.4% |
| Cc1cc(C(=O)Nc2ccc(SC#N)cc2)c(C)o1 | 89.5% | 77.7% | 96.2% | 63.9% | 82.4% | 110% | 49.8% | 82.4% | 88.2% | 106% |
| COc1cc([C@H]2OC[C@H]3[C@@H]2CO[C@@H]3c2ccc(O)c(OC)c2)ccc1O | 86.3% | 86% | 91.7% | 81.2% | 90.3% | 91.8% | 75.8% | 95.1% | 101% | 86.9% |
| Cn1cc(-c2nn3cc(-c4cccnc4)nc3s2)c2ccccc21 | 30.1% | 30.2% | 55.3% | 39.1% | 9.94% (active) | 26.1% | -12.9% (active) | 44% | 59.7% | -2.12% (active) |
| C=C(C)[C@@H]1CC[C@]2(C(=O)ON)CC[C@]3(C)[C@H](CC[C@@H]4[C@@]5(C)C/C(=C/c6ccc(Br)cc6)C(=O)C(C)(C)[C@@H]5CC[C@]43C)[C@@H]12 | 78.4% | 72.6% | 85.1% | 85.9% | 71% | 73.6% | 66.8% | 54.8% | 84.8% | 88% |
| C#C[C@]1(O)CC[C@H]2[C@@H]3CC=C4c5sc(C6CCOCC6)nc5CC[C@]4(C)[C@H]3CC[C@@]21C | 74.4% | 82.5% | 84.1% | 90.5% | 79.8% | 103% | 80.8% | 73.2% | 62.7% | 103% |
| CNC(=O)c1c(NC(=O)c2ccc(F)cc2F)sc2c1CCC(=O)C2 | 5.55% (active) | 15.7% | 33.3% | 16.3% | 1.92% (active) | -34% (active) | -10.1% (active) | 13.1% | 24% | -74% (active) |
| C(=C(\C1=NCCN1)n1cnc2ccccc21)/c1cccc2ccccc12 | 90.7% | 76.4% | 88.2% | 88.6% | 101% | 8.37% (active) | 79.4% | 94% | 92.5% | 106% |
| Nc1ccc(-c2nnc(SCc3ccc(O)c4ncccc34)o2)cc1 | 3.69% (active) | -12.5% (active) | -0.446% (active) | -5.24% (active) | -46.8% (active) | -36.8% (active) | -2.05% (active) | -1.54% (active) | 7.93% (active) | 1.77% (active) |
| CCNCc1c(-c2cccc(OC(F)(F)F)c2)[nH]c2ccc(N3CCCC3)cc2c1=O | 24.9% | 37.1% | 30.3% | 29.2% | 8.9% (active) | 43.4% | 32.5% | 40.2% | 28.2% | 17.9% |
| O=C1CC2(CCOCC2)Oc2ncccc21 | 72.5% | 103% | 103% | 101% | 106% | 94.6% | -49.2% (active) | 102% | 47.7% | -13.7% (active) |
| COc1ccc(N2CCN(C(=O)CSc3ccc(-c4nc5cc(C)c(C)cc5[nH]4)cn3)CC2)cc1 | 54.5% | 66.8% | 76.6% | 84.9% | 89.9% | 85% | 36% | 77.3% | 102% | 60.2% |
| Cn1cc(-c2nn3cc(-c4cccnc4)nc3s2)c2cc(F)ccc21 | 93.9% | 75% | 87.8% | 71.6% | 94.2% | 60.5% | 70.2% | 94.4% | 110% | 83.2% |
| COc1ccc(S(=O)(=O)n2cc(C=O)c3ccccc32)c(OC)c1 | 79.4% | 70.6% | 102% | 77.9% | 98.5% | 43.3% | 97.7% | 93.2% | 94.2% | 108% |
| Nc1ccc(-c2nnc(SCc3ccc(O)c4ncccc34)n2-c2ccccc2)cc1 | 13.2% | 44% | 23.7% | 17% | 5.71% (active) | -21% (active) | 17.5% | 14.1% | 19.9% | 4.41% (active) |
| COc1cc(/C=N/n2cnc3oc(-c4ccccc4)cc3c2=N)cc(CN2CCCCC2)c1O | -56.4% (active) | -3.78% (active) | -1.45% (active) | -39.2% (active) | -72.7% (active) | 86.2% | -42.2% (active) | -68.8% (active) | -79.5% (active) | 11.7% |
| CN(c1ccc(Cl)cc1)S(=O)(=O)c1ccc(-c2cnc(C3CC3)o2)cc1 | 23.8% | 14.5% | 55% | 45.6% | 8.85% (active) | 63.9% | 30.8% | 24.3% | 31.9% | -7.11% (active) |
| COc1cc(/C=C/C(=O)c2ccc(NC(=O)CSc3nnc(-c4ccc5nc(-c6ccccc6)[nH]c5c4)o3)cc2)cc(OC)c1OC | 92.7% | 99.3% | 96.9% | 114% | 92.5% | 142% | 95.3% | 105% | 75.4% | 115% |
| CN1CCN(c2ccc(C(=O)Nc3cccc(-c4cn(-c5ccc(S(N)(=O)=O)cc5)nn4)c3)cc2C(F)(F)F)CC1 | 82.2% | 96.8% | 72% | 85.7% | 78.8% | 56.4% | 90.2% | 91.5% | 52.5% | 85.3% |
| COc1cc(/C=N/Nc2ccnc3cc(Cl)ccc23)cc(OC)c1O | -42% (active) | 96.2% | -45.1% (active) | -78% (active) | -63.9% (active) | -74% (active) | -73.8% (active) | -82.2% (active) | -87.5% (active) | 72% |
| Nc1cc(F)ccc1NC(=O)c1ccc(NC(=O)C/C=C/c2cccnc2)cn1 | 32% | 46.8% | 40.2% | 29.6% | 30% | 5.74% (active) | -4.98% (active) | 31.5% | 41.8% | 1.22% (active) |
| NS(=O)(=O)Oc1ccc2nc(Nc3ccc(F)c(F)c3)ccc2c1 | 96.3% | 90.5% | 92.9% | 99.4% | 98.1% | 115% | 91.4% | 79.6% | 89.6% | 93.8% |
| CC1OC(O[C@@H]2[C@H](O)C(CO)OC(O[C@H]3COC(O[C@H]4CC[C@]5(C)[C@H]6CC[C@]78OC[C@@]9(CCC(C)(C)C[C@H]97)[C@H](O)C[C@@]8(C)[C@]6(C)CC[C@H]5C4(C)C)[C@@H](OC4OC(CO)[C@@H](O)[C@@H](O)[C@@H]4O)[C@@H]3O)[C@H]2OC2OC[C@@H](O)[C@@H](O)[C@@H]2O)[C@@H](O)[C@@H](O)[C@H]1O (stereo not given in full) | -62.7% (active) | -40% (active) | -78.2% (active) | -81% (active) | -65.2% (active) | -39.3% (active) | -72.4% (active) | -67.7% (active) | -80.9% (active) | -74.5% (active) |
